# Values joined by “and” are separate entries in the source; they are usually repeats but may differ in a detail not shown here. Identical values can stand only once. Results filed as inconclusive are left out. Where a call stands in place of a potency, no number is given. Active and inactive are the calls of the source. Unless noted, calls follow the shape of the full dose curve.
# Legend:
# [1] = Nuclear factor erythroid 2-related factor 2/antioxidant responsive element (Nrf2/ARE) small molecule agonists: qHTS cell viability counter screen in human keratinocytes (AID 1919968; active = well fitted cell-killing curve with a large enough effect in the repeat runs; also: nearly all actives have a fitted effect of over 55% in size; also: potency is read from the fitted curve at half-maximal effect)
# Summary of the method: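 HaCaT ARE reporter line, 1,500 cells/well; 5 h settle, 37 C/5% CO2; cpd in DMSO pinned; 23 h exposure; CellTiter-Fluor, 1 h; fluorescence.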
# [2] = Nuclear factor erythroid 2-related factor 2/antioxidant responsive element (Nrf2/ARE) small molecule agonists: luciferase reporter gene qHTS assay in human keratinocytes (AID 1919969); also: nearly all actives have a fitted effect of over 35% in size
# [3] = G protein-coupled receptor (GPCR) small molecule agonists, calcium flux assay: HEK293 wild type cell line counter screen (AID 1920065)
# Summary of the method: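 Kinetic fluorescence at Ex/Em 480/540, recorded every second over 3 min, served as the read-out after compound addition. Each compound was tested at 15 concentrations in triplicate on cells pre-loaded with calcium dye for 1 h.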
# [4] = p53 small molecule agonists, cell-based qHTS assay with human liver microsomes (AID 1963577);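 also: p53 response element beta-lactamase reporter cells with liver microsomes plus NADPH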
# Summary of the method: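 p53RE-bla cells; 5 h settle, 37 C/5% CO2; cpd + HLM 0.5 mg/mL + NADPH 0.5 mg/mL (final); 16 h 37 C; LiveBLAzer 2 h RT dark; fluorescence readout.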
# [5] = p53 small molecule agonists, cell-based qHTS assay with rat liver microsomes (AID 1963578)
# Summary of the method: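 Rat liver microsome activation: microsomes 0.5 mg/mL, NADPH 0.5 mg/mL final; p53RE-bla cells, 16 h 37 C; LiveBLAzer readout, 2 h RT dark.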
# [6] = p53 small molecule agonists, cell-based qHTS assay with human liver microsomes: qHTS cell viability counter screen (AID 1963579); also: nearly all actives have a fitted effect of over 45% in size
# Summary of the method: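 Luminescent CellTiter-Glo read-out, 30 min at room temperature, gauged cytotoxicity in p53RE-bla cells exposed 16 h at 37 C to DMSO-dissolved compounds with metabolic activation by human liver microsomes and NADPH, each 0.5 mg/mL final.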
# [7] = p53 small molecule agonists, cell-based qHTS assay with rat liver microsomes: qHTS cell viability counter screen (AID 1963580); also: nearly all actives have a fitted effect of over 45% in size
# Summary of the method: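 HCT-116 p53RE-bla, 4,000 cells/well, 5 h pre-incubation; cpd + rat liver microsomes 0.5 mg/mL + NADPH 0.5 mg/mL (final); 16 h, 37 C; CellTiter-Glo, 30 min RT; luminescence.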
# [8] = p53 small molecule agonists, cell-based qHTS assay: qHTS cell viability counter screen (AID 1963581); also: nearly all actives have a fitted effect of over 45% in size
# Summary of the method: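 HCT-116 p53RE-bla cells, 4,000/well, plated 5 h before compound pin transfer; 16 h at 37 C; bla substrate 2 h RT; then CellTiter-Glo, 30 min RT, luminescence.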
# [9] = p53 small molecule agonists, cell-based qHTS assay (AID 1963582; active = well fitted activation curve with a large enough effect in the signal ratio in the repeat runs, not every such curve was filed as active; the % refers to the signal ratio)
# Summary of the method: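 Reporter line: p53RE-bla. Pre-incubation 5 h, 37 C, 5% CO2; compound (DMSO, pin tool) 16 h, 37 C; B/G FRET substrate 2 h RT; fluorescence intensity read.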
# [10] = molecular target: 5-hydroxytryptamine receptor 2A (Homo sapiens) (UniProt P28223); assay: 5-hydroxytryptamine receptor 2A (HTR2A) small molecule antagonists, cell-based qHTS assay (AID 1963586); also: nearly all actives have a fitted effect of over 45% in size
# Summary of the method: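 Antagonist-mode intracellular calcium assay: DOI (4 nM) added after 5 min compound pre-incubation at room temperature to dye-loaded HTR2A-CHO cells. Fluorescence followed for 3 min, sampled every second.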
# [11] = molecular target: 5-hydroxytryptamine receptor 2A (Homo sapiens) (UniProt P28223); assay: 5-hydroxytryptamine receptor 2A (HTR2A) small molecule agonists, cell-based qHTS assay (AID 1963587); also: nearly all actives have a fitted effect of over 30% in size
# Summary of the method: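 Kinetic calcium-flux fluorescence (2 min, 1 sec intervals) after compound addition in agonist mode. HTR2A-CHO cells were cultured 18 h, then dye-loaded 1 h at 37 C.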
# [12] = molecular target: Muscarinic acetylcholine receptor M1 (Homo sapiens) (UniProt P11229); assay: Cholinergic receptor muscarinic 1 (CHRM1) small molecule antagonists, cell-based qHTS assay (AID 1963588); also: nearly all actives have a fitted effect of over 40% in size
# Summary of the method: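 CHRM1-CHO calcium-flux assay, antagonist mode. Cells were seeded 18 h, dye-loaded 1 h at 37 C and given compound for 5 min at RT, then acetylcholine was added at 50nM. FDSS fluorescence was read 3 min; 15 concentrations, three runs.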
# [13] = molecular target: Muscarinic acetylcholine receptor M1 (Homo sapiens) (UniProt P11229); assay: Cholinergic receptor muscarinic 1 (CHRM1) small molecule agonists, cell-based qHTS assay (AID 1963589); also: nearly all actives have a fitted effect of over 35% in size
# Summary of the method: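 Human M1 in stable CHO line; 18 h plating, 1 h dye load 37 C; cpd added (agonist mode); Ca2+ fluorescence kinetic read, 1 s intervals; 15 conc, 3 runs.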
# [14] = cAMP Responsive Elements (CRE) small molecule agonists, cell-based qHTS assay (AID 1963590)
# Summary of the method: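 HEK 293T CRE-bla, 2,000 cells/well, 18 h preincubation 37 C/5% CO2; cpds (DMSO) pinned, 3 h; LiveBLAzer B/G FRET substrate, 2 h RT.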
# [15] = cAMP Responsive Elements (CRE) small molecule antagonists, cell-based qHTS assay (AID 1963591; active = well fitted inhibition curve with a large enough effect in the signal ratio in the repeat runs, not every such curve was filed as active; the % refers to the signal ratio)
# Summary of the method: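 Beta-lactamase reporter read by FRET substrate (LiveBLAzer B/G) after 2 h at room temperature. CRE-bla HEK293T cells had received compound plus 0.25 uM (final) NKH477 for 3 h at 37 °C.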
# [16] = molecular target: Beta-2 adrenergic receptor (Homo sapiens) (UniProt P07550); assay: Adrenergic beta2 receptor (ADRB2) small molecule antagonists, cell-based qHTS assay (AID 1963592); also: series mostly up to about 92 µM; nearly all actives have a fitted effect of over 50% in size
# Summary of the method: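 Cells (CHO, stable ADRB2 overexpression) incubated 18-20hr at 37C; compounds added from DMSO; agonist mix (1nM isoproterenol, 100uM IBMX, 25uM Ro-20-1724) added; 0.5hr RT; d2-cAMP and anti-cAMP-cryptate added; 1hr RT; 665/615 nm read.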
# [17] = molecular target: D(2) dopamine receptor (Homo sapiens) (UniProt P14416); assay: Dopamine D2 receptor (DRD2) small molecule agonists, cell-based qHTS assay (AID 1963594); also: nearly all actives have a fitted effect of over 35% in size
# Summary of the method: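 cAMP accumulation in DRD2-HEK293 cells measured by HTRF after 1 h detection; compounds added 10 min before NKH477 (200nM […]) forskolin-analogue stimulation, 30 min at room temperature, with Ro20-1724 present at 0.1 mM final.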
# [18] = molecular target: D(2) dopamine receptor (Homo sapiens) (UniProt P14416); assay: Dopamine D2 receptor (DRD2) small molecule antagonists, cell-based qHTS assay (AID 1963595; active = well fitted inhibition curve with a large enough effect in the signal ratio in the repeat runs, with a control signal flat; the % refers to the signal ratio)
# Summary of the method: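 Antagonist mode in DRD2-HEK293 cells: after compound addition with 0.1 mM Ro20-1724, cells received quinpirole (12 nM) and NKH477 (200 nM) for 30 min at room temperature; HTRF cAMP read after 1 h detection.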
# [19] = molecular target: Beta-2 adrenergic receptor (Homo sapiens) (UniProt P07550); assay: Adrenergic beta2 receptor (ADRB2) small molecule agonists, cell-based qHTS assay (AID 1963593);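 also: CHO cells stably overexpressing human ADRB2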
# Summary of the method: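 CHO cells stably over-expressing ADRB2 were plated overnight at 37C, then dosed with compounds plus a stimulation mix containing 100uM IBMX and 25uM Ro-20-1724 for 0.5hr at room temperature. cAMP was measured by HTRF competition, 1hr.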
# Chain of Beta-2 adrenergic receptor (Homo sapiens) (P07550 whole entry, looked up): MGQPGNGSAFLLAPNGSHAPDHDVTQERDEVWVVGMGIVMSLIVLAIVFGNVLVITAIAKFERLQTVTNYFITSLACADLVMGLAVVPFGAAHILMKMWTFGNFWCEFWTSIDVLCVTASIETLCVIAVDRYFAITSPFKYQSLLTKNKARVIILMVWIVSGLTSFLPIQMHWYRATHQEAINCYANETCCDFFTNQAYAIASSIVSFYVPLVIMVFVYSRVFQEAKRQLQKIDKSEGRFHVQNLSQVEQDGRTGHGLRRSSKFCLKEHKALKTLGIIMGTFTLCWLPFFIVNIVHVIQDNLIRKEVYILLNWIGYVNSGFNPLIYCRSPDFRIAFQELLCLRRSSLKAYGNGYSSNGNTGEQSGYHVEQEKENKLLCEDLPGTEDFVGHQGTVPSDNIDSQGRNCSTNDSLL
# Chain of 5-hydroxytryptamine receptor 2A (Homo sapiens) (P28223 whole entry, looked up): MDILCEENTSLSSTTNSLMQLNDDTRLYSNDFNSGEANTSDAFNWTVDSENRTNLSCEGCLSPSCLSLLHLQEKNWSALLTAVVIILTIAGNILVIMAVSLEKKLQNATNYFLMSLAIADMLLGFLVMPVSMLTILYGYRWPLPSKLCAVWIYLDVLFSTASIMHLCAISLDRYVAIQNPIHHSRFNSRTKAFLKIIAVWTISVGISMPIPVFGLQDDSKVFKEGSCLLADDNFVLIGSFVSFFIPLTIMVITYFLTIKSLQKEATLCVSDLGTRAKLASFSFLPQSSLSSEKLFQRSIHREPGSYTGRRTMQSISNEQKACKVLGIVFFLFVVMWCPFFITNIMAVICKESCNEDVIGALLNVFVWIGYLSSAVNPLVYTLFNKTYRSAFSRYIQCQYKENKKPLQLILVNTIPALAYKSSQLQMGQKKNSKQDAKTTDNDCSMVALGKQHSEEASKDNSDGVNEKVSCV
# Chain of Muscarinic acetylcholine receptor M1 (Homo sapiens) (P11229 whole entry, looked up): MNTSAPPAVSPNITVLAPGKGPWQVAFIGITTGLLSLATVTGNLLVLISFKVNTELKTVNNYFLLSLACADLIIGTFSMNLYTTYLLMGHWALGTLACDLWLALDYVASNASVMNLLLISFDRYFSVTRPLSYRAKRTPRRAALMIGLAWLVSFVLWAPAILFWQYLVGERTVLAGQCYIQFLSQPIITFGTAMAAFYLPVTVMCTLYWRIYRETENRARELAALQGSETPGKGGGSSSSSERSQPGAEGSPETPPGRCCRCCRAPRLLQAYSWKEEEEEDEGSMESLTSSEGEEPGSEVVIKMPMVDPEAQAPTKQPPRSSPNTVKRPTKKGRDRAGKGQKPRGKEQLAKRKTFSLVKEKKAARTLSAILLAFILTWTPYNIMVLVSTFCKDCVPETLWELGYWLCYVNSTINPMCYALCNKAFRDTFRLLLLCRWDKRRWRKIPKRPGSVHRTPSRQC
# Chain of D(2) dopamine receptor (Homo sapiens) (P14416 whole entry, looked up): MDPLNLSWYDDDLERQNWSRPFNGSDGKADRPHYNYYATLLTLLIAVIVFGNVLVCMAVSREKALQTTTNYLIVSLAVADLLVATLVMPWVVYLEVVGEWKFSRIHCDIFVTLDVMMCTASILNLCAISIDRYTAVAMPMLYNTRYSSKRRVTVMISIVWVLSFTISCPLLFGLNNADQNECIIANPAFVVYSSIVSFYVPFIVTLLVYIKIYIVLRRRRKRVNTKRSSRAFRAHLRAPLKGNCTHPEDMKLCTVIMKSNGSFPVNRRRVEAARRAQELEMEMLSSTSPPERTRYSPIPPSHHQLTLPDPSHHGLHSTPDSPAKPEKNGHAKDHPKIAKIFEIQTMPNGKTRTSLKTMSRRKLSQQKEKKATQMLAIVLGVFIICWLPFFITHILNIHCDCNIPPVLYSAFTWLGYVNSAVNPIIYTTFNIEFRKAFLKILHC
SMILES,Potency [1],Potency [2],Potency [3],Potency [4],Potency [5],Potency [6],Potency [7],Potency [8],Potency [9],Potency [10],Potency [11],Potency [12],Potency [13],Potency [14],Potency [15],Potency [16],Potency [17],Potency [18],Potency [19]
COc1ccc2c(c1OC)C(=O)O[C@@H]2[C@H]1c2cc3c(cc2CCN1C)OCO3,inactive,inactive,inactive,inactive,inactive,inactive,inactive,inactive,inactive,inactive,inactive,inactive,inactive,inactive,inactive,inactive,inactive,inactive,–
CCCCC(CC)COC(=O)c1c(Br)c(Br)c(Br)c(Br)c1C(=O)OCC(CC)CCCC (stereo not drawn),inactive,inactive,inactive,inactive,inactive,inactive,inactive,inactive,inactive,inactive,inactive,inactive,–,inactive,inactive,inactive,–,inactive,inactive
ClC1=C(Cl)C2(Cl)C3C(Cl)C=CC3C1(Cl)C2(Cl)Cl (stereo not drawn),27.4 µM (active) and 61.1 µM (active),inactive,inactive,inactive,inactive,inactive,inactive,inactive,inactive,inactive,inactive,inactive,inactive,inactive,inactive,inactive,inactive,inactive,–
